The record followed here is PubChem BioAssay (NCI).

The panel holds about 83,000 compounds, 20% with a hit somewhere; the sample as a whole holds those more often.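 Single-dose data. Exposure time 48 hours. Values below 10 considered active.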 The source made the active and inactive calls.

The subject of this assay is RPMI-8226 leukemia. Put plainly: NCI-60 one-dose screen, 48 h (100 = growth as untreated, 0 = no growth, -100 = all killed). Particulars: 10 µM unless noted.
On to `O=C(Nc1cc(C(F)(F)F)cc(C(F)(F)F)c1)Nc1ccc(OCc2nnc(-c3ccc(Cl)cc3)o2)c(F)c1`, for which the growth is 3.52% (active).

As for `Oc1ccc(N=Cc2ccccc2)cc1`, the growth is 55.4% (inactive). The value for `Nc1ccccc1C#C/C=C\C#Cc1cccc(O)c1` was 34% (inactive); that for `CCn1cc(C(=O)O)c(=O)c2cc(F)c(N3CCN(S(=O)(=O)c4ccc(Cl)cc4Cl)CC3)cc21` was 9.07% (active); that for `COc1cc(CNC(=O)CSc2nc3ccccc3c(=O)n2Cc2cc(OC)c(OC)c(OC)c2)cc(OC)c1OC` was 102% (inactive). For the compound `COc1cc(CCn2nnc3c(NCCCCO)ncnc32)cc(OC)c1`, the growth is 95.7% (inactive).

As to `C/C(=C\c1csc(C)n1)[C@@H]1C[C@@H]2O[C@]2(C)CCC[C@H](C)[C@H](O)[C@@H](C)C(=O)C(C)(C)[C@@H](O)CC(=O)N1`, the growth is -45.3% (active). The result for `COc1ccc(S(=O)(=O)N2CCN(c3cc4c(cc3F)c(=O)c(C(=O)O)cn4C3CC3)CC2)c(OC)c1` reads 86.7% (inactive).

As for `CC[C@]1(O)C[C@@H]2CN(Cc3c([nH]c4ccccc34)[C@@](C(=O)OC)(c3cc4c(cc3OC)N(C)[C@H]3[C@@](O)(C(=O)OC)[C@H](OC(C)=O)[C@]5(CC)[C@@H]6C[C@@H]6CN6CC[C@]43[C@@H]65)C2)C1`, the growth is 48.8% (inactive). The value for `COC1=CC(c2ccc[nH]2)=N/C1=C\c1[nH]c(C)c(C(=O)CCCCC(=O)Oc2ccc3c(c2)CCC2C3CC[C@]3(C)[C@@H](O)CC[C@@H]23)c1C` (some centres undefined) was 45% (inactive). `N#Cc1ncc(-c2ccc(F)c(F)c2F)c(NC2CCCCCC2)n1`: the growth is 63.1% (inactive). The value for `O=C(O)c1cn(C2CC2)c2cc(N3CCN(S(=O)(=O)c4ccc(Cl)c(Cl)c4)CC3)c(F)cc2c1=O` was 4.86% (active). The result for `CCCCCCCCCCCCOB(OCCCCCCCCCCCC)OCCCCCCCCCCCC` reads 95.8% (inactive). The value for `CNC(C)=O` was 103% (inactive). With `COc1cc2nc(N3CCC[C@@H](NC4=CC(=O)c5ccccc5C4=O)C3)nc(N)c2cc1OC`, the growth was -44.1% (active). Take `COC(=O)[C@H]1[C@H](OC)[C@@H](OC(=O)/C=C/c2ccncc2)CC2CN3CCc4c([nH]c5cc(OC)ccc45)[C@@H]3C[C@@H]21` (some centres undefined): the growth is 57.4% (inactive). In the case of `Clc1nc(-c2cccnc2)nc2sc3c(c12)CCCCCC3`, the growth was 96.9% (inactive). The value for `O=c1oc2cc(OS(=O)(=O)c3ccc(F)cc3)ccc2c2c1CCCCC2` was 34.8% (inactive); that for `CC(=O)C1CCC(C)=CC1=O` (centres undefined) was 100% (inactive).
